Results published in PubChem BioAssay.
Activity calls are given as the source filed them.

Legend:
[1] = test system: Plasmodium falciparum Sir2 (PF13_0152, Sir2A); test: pfSir2 binders on small-molecule microarrays, primary screen, biochemical, small-molecule microarray, 635 nm fluorescence (AID 1098); conditions: small-molecule microarray binding, fluorescence 635 nm; higher = more signal;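 further: score merges spot fluorescence intensity with its signal-to-noise ratio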
[2] = small-molecule microarray binders of probe aDKK1, primary screen, biochemical, biotinylated probe, 635/667 nm fluorescence (AID 1099); conditions: higher = more signal;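 further: score merges 667nm spot fluorescence with signal to noise across triplicate slides; reference of the scale not given here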
[3] = small-molecule microarray binders of probe aCHRDL2, primary screen, biochemical, biotinylated probe, 635/667 nm fluorescence (AID 1100); conditions: higher = more signal
[4] = splicing luciferase reporter signal modulators, primary screen, spliceosome inhibition project, cell-based, HEK293, splice +/- reporter (AID 1101); conditions: luminescence, 24 h, higher = more signal, called active from +8 up or from −8 down;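 further: HEK293 cells carrying a splicing-competent luciferase reporter gene; test concentration not given here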
[5] = target: Fibroblast growth factor 10 (Homo sapiens) (UniProt O15520); test: FGF10 binders on small-molecule microarrays, primary screen, biochemical, small-molecule microarray, 635 nm fluorescence (AID 1102); conditions: FGF10 binding, fluorescence 635 nm, higher = more signal
Fibroblast growth factor 10 (Homo sapiens), sequence (O15520 whole entry, looked up): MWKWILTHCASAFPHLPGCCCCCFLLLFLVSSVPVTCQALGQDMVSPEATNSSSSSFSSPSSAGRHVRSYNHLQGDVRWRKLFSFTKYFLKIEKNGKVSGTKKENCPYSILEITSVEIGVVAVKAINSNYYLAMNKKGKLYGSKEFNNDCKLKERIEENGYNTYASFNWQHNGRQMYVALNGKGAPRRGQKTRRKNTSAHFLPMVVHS

[6] = test system: glycogen synthase kinase-3 (GSK3A per assay name; protocol says GSK3B); test: GSK3 binders on small-molecule microarrays, primary screen, biochemical, small-molecule microarray, 635 nm fluorescence, GSK3A (AID 1103); conditions: small-molecule microarray binding, fluorescence 635 nm; higher = more signal; further: the record names both GSK3A and GSK3B
[7] = target: Epidermal growth factor receptor (Homo sapiens) (UniProt P00533); test: EGFR binders on small-molecule microarrays, primary screen, biochemical, small-molecule microarray, 635 nm fluorescence (AID 1104); conditions: EGFR binding, higher = more signal;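 further: score merges 667 nm emission intensity with spot signal to noise over triplicate slides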
Epidermal growth factor receptor (Homo sapiens), sequence (P00533 whole entry, looked up): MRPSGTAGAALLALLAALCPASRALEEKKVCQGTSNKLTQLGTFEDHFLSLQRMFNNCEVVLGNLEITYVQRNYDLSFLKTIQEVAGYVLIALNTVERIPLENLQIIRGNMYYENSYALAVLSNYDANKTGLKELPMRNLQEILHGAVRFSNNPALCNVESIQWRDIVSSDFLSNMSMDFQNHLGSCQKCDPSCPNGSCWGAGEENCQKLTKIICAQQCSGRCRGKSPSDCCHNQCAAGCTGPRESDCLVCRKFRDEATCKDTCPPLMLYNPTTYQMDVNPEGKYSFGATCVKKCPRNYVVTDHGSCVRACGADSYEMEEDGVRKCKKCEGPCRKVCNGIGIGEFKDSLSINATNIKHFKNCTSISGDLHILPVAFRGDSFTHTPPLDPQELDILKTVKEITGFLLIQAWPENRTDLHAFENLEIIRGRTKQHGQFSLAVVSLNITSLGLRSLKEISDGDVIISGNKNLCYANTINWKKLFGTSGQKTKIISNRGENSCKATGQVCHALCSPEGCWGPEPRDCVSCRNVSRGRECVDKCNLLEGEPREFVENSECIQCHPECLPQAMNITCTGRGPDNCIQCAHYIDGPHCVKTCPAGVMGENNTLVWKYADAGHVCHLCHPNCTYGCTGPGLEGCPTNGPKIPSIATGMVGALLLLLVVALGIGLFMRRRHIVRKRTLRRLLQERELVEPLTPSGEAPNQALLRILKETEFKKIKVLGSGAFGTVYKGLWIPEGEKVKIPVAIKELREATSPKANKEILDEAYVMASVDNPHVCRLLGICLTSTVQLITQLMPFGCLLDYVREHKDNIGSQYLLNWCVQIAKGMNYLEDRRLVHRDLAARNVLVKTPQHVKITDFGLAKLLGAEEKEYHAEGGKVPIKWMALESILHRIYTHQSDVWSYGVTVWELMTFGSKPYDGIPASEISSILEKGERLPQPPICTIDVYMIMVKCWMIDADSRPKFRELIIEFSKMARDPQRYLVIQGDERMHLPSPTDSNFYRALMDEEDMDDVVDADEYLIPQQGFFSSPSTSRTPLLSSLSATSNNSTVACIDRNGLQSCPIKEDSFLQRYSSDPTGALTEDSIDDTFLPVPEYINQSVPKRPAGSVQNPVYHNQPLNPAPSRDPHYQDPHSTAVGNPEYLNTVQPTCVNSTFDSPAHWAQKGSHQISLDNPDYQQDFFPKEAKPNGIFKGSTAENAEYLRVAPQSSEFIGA

[8] = target: Follistatin-related protein 3 (Homo sapiens) (UniProt O95633); test: FSTL3 binders on small-molecule microarrays, primary screen, biochemical, small-molecule microarray, 635 nm fluorescence (AID 1105); conditions: FSTL3 binding, higher = more signal;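 further: score merges emission near 667 nm and signal to noise per printed spot across three slides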
Follistatin-related protein 3 (Homo sapiens), sequence (O95633 whole entry, looked up): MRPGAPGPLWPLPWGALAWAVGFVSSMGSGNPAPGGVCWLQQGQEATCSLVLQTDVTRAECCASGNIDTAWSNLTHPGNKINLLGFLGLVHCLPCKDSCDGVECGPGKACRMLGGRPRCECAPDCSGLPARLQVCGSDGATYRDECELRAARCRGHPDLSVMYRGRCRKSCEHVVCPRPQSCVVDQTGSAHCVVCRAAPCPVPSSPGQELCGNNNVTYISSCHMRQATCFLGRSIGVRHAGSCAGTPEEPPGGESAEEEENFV

[9] = target: Dickkopf-related protein 1 (Homo sapiens) (UniProt O94907); test: DKK1 binders on small-molecule microarrays, primary screen, biochemical, small-molecule microarray, 635 nm fluorescence scan (AID 1106); conditions: DKK1 binding, higher = more signal;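 further: score merges emission near 667 nm with signal to noise over three replicate slides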
Dickkopf-related protein 1 (Homo sapiens), sequence (O94907 whole entry, looked up): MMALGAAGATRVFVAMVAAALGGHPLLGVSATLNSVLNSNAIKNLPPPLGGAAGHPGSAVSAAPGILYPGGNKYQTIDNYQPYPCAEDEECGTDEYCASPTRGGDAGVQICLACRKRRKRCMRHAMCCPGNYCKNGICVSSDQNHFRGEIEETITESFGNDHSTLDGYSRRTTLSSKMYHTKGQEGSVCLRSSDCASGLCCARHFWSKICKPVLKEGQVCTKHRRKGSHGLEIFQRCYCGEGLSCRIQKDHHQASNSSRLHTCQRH

[10] = test system: Inhibin beta A chain (activin A); test: INHBA (activin A) binders on microarrays, primary screen, biochemical, small-molecule microarray, 635 nm fluorescence scan (AID 1107); conditions: small-molecule microarray binding, higher = more signal;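 further: mouse activin A protein probed at 4.33 µg/mL on printed slides; score merges bound-protein fluorescence near 667 nm with spot signal-to-noise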

Row | SMILES | composite z-score [1] | composite z-score [2] | composite z-score [3] | z-score [4] | composite z-score [5] | composite z-score [6] | composite z-score [7] | composite z-score [8] | composite z-score [9] | composite z-score [10]
1 | [N-]=[N+]=Nc1ccccc1C[C@@]1(C(=O)NCc2ccccc2)N=C(c2ccc(OCCCO)cc2)O[C@@H]1c1ccccc1 | 1.22 | 0.95 | 1.03 | -0.0448 (inactive) | 1.14 | 1.29 | 0.165 | 1.06 | 0.313 | 0.838
2 | COC(=O)[C@H]1N=C(c2ccc(OCCCO)cc2)O[C@H]1c1ccccc1N=[N+]=[N-] | 1.08 | 0.927 | 1.34 | -0.977 (inactive) | -0.0781 | 0.205 | -0.454 | -0.359 | -0.529 | 1.21
3 | CC(C)c1ccc(NN2C(C(O)C3=C[C@H]4C[C@@H](C3)C4(C)C)C=CC3C(=O)N(c4ccccc4)C(=O)C32)cc1 (stereo not given in full) | 0.969 | 0.886 | 0.665 | -0.0409 (inactive) | 0.409 | 0.577 | 0.366 | 0.827 | 0.245 | 0.829
4 | C=C(/C=C\CNS(=O)(=O)c1ccc(C)cc1)[C@H](O)[C@H]1CCCN1S(=O)(=O)c1ccccc1[N+](=O)[O-] | 0.0251 | -0.142 | -0.55 | -0.465 (inactive) | 0.598 | 0.215 | 0.629 | 0.122 | 0.524 | 0.509
5 | C=C(CC1([C@@H](NP(=O)(c2ccccc2)c2ccccc2)[C@H]2C[C@@H]2CCCC)CC1)c1cccc(OC)c1 | -0.167 | 0.91 | 1.15 | -2.52 (inactive) | 0.158 | -0.3 | -0.28 | 0.463 | -1.14 | 1.03
6 | COC(=O)[C@@]1(Cc2ccc(F)cc2)[C@H]2c3cc(C(=O)N4CCCC4)n(Cc4ccc(C(F)(F)F)nc4)c3C[C@H]2CN1C(=O)c1ccccc1 | 0.513 | 0.16 | 1.33 | -0.375 (inactive) | 0.472 | 1.3 | 0.643 | 1.19 | -0.417 | 0.843
7 | O=C1C[C@@](C(=O)NCC(F)(F)F)(c2ccc([N+](=O)[O-])cc2)[C@@H](c2ccc(CO)cc2I)N1CC12CC3CC(CC(C3)C1)C2 | 1.5 | -0.113 | 0.0558 | -1.85 (inactive) | 0.343 | 0.785 | 0.237 | 0.406 | -0.0464 | 0.227
8 | O=C1O[C@H](c2ccccc2)[C@H](c2ccccc2)N2[C@H]1[C@@H](C(=O)O)[C@]1(C(=O)Nc3ccc(C#CC4(O)CCCCCC4)cc31)[C@H]2c1ccccc1OCCO | 1.5 | 0.0035 | -0.351 | -0.767 (inactive) | 1.02 | 1.29 | 0.24 | 0.69 | 0.195 | 0.745
9 | COC(=O)[C@@]1(Cc2ccc(F)cc2)[C@H]2c3cc(C(=O)N(C)C)n(Cc4ccsc4Br)c3C[C@H]2CN1C(=O)c1ccccc1 | 1.3 | 2.31 | 1.36 | -3.81 (inactive) | 1.16 | 0.0579 | 1.51 | 0.369 | 0.0249 | 0.5
10 | C=CCNC(=O)[C@@H]1[C@H]2C(=O)O[C@H](c3ccccc3)[C@H](c3ccccc3)N2[C@H](c2ccc(OCCO)cc2)[C@@]12C(=O)Nc1ccc(C#CC3=CCCCC3)cc12 | 1.11 | -0.297 | -0.299 | -0.384 (inactive) | 1.17 | 1.21 | 0.39 | 0.882 | 0.586 | -0.621
11 | CCCCCCc1nc(Cc2cc(OC)c(OC)c(OC)c2)c(C)c2c1[Si](C(C)C)(C(C)C)OC2 | 0.197 | -0.1 | -0.35 | -2.3 (inactive) | 0.261 | 0.104 | -0.0718 | 0.237 | 0.163 | 0.987
12 | COCCOC(=O)N1C(=O)[C@@]2(c3cc(C#CCNC(N)=O)ccc31)[C@H](C(=O)Nc1nc3ccccc3s1)[C@H]1C(=O)O[C@H](c3ccccc3)[C@H](c3ccccc3)N1[C@@H]2c1ccc(O)cc1 | 0.576 | 0.406 | 0.774 | 1.05 (inactive) | 0.777 | 1.06 | 0.195 | 0.783 | 0.393 | 0.719
13 | C=C(CCCC)/C(=C/C[C@@H](OC(C)=O)c1ccc(OCCO)cc1)c1cc(C(=O)OC)ccc1OC | 1.14 | 0.0822 | 0.411 | 0.374 (inactive) | 0.151 | 0.244 | -0.597 | -0.137 | -0.348 | 0.763
